Of roughly 7,900 targets only a part is listed; those with a hit were picked by preference. About 0.6% of all pairs of compound and target were hits.
compound: COC(=O)[C@H](CCSC)NC(=O)C1=C(C=C(C=C1)NC[C@H](CS)N)C2=CC=CC=C2; assay: log2 fold change, soluble protein after heating vs DMSO (PISA); higher = thermal stabilisation; K562 cells, 10 uM, 30 min; active = over 0.2 and 3.5 SD of the protein, either way, in both replicates (recomputed)
In short: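 K562 cells at 2×10^6 cells/mL were treated with 10 μM compound for 30 min. Aliquots were heated for 3 min across 48°C-58°C, pooled, and extracted in PBS with 0.5% NP-40 at 4°C; soluble protein was the supernatant after 21,000xg for 90 min. Soluble protein was quantified by TMTpro 16plex LC-MS/MS with channel sums equalised, and reported as log2 fold change in thermal stability against DMSO controls, with values from duplicates.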

Chain of UniProt O60551 (O60551 whole entry, looked up): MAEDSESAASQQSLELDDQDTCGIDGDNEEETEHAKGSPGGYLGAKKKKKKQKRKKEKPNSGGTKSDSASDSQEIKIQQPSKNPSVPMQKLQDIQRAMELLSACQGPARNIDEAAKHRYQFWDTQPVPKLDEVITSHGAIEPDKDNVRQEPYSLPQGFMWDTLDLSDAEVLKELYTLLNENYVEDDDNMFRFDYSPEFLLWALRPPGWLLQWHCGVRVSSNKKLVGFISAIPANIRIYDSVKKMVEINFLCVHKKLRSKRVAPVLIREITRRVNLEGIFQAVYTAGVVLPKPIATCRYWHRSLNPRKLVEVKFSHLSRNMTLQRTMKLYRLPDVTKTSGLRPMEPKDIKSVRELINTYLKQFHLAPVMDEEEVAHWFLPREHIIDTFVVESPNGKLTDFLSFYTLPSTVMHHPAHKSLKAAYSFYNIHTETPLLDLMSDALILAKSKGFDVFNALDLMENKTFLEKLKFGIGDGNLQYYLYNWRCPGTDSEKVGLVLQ
Chain of UniProt Q96I59 (Q96I59 whole entry, looked up): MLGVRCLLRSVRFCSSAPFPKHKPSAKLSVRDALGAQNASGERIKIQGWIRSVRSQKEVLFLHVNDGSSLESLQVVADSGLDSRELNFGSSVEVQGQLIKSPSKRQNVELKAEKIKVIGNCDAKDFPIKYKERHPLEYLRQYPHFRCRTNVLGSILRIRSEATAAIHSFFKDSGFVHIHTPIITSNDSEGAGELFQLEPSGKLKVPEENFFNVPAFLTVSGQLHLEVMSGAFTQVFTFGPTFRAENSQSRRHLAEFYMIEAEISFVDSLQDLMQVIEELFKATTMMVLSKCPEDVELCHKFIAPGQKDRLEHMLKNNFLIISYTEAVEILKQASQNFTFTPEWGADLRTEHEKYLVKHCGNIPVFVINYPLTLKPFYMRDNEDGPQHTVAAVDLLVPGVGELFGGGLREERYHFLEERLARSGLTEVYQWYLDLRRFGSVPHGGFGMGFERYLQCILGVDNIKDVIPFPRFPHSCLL
Chain of UniProt Q13469 (Q13469 whole entry, looked up): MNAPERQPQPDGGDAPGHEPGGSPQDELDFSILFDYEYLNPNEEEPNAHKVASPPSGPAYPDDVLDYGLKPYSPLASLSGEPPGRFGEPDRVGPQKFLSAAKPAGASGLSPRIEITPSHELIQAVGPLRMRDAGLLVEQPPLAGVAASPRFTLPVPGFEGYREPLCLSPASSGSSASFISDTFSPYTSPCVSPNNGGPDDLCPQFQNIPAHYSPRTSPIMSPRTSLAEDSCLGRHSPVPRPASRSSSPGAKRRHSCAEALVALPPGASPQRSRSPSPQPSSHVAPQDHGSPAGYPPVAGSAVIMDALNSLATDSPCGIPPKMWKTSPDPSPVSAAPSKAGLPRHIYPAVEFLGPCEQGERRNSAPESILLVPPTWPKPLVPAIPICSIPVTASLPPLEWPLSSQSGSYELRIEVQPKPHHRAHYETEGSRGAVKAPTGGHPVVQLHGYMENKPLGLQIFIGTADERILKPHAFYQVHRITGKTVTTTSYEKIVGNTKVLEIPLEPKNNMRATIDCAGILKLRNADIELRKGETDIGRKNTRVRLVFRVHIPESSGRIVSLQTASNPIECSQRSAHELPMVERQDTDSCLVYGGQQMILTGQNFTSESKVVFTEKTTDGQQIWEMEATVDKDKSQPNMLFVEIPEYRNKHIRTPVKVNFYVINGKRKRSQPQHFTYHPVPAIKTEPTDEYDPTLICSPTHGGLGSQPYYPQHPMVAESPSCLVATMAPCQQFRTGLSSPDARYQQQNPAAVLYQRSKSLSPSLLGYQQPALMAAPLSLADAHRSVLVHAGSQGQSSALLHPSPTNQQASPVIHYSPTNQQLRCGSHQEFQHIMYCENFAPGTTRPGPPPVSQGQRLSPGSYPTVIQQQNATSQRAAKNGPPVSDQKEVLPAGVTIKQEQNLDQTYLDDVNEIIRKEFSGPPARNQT
Chain of UniProt O00567 (O00567 whole entry, looked up): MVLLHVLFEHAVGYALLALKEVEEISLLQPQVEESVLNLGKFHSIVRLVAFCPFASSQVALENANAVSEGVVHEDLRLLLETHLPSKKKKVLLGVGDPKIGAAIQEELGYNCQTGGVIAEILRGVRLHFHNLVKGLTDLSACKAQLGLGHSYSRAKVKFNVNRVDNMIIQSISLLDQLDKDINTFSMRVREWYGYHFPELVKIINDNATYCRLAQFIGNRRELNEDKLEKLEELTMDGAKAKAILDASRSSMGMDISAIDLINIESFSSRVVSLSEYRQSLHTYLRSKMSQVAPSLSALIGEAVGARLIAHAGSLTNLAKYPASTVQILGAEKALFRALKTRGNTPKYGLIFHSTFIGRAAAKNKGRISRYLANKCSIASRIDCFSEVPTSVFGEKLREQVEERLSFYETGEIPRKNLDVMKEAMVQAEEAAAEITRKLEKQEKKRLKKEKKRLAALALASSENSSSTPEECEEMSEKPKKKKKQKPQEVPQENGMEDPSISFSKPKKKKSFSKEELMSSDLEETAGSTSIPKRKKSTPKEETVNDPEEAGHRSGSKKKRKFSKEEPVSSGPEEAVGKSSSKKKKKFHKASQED
Chain of UniProt Q8NI08 (Q8NI08 whole entry, looked up): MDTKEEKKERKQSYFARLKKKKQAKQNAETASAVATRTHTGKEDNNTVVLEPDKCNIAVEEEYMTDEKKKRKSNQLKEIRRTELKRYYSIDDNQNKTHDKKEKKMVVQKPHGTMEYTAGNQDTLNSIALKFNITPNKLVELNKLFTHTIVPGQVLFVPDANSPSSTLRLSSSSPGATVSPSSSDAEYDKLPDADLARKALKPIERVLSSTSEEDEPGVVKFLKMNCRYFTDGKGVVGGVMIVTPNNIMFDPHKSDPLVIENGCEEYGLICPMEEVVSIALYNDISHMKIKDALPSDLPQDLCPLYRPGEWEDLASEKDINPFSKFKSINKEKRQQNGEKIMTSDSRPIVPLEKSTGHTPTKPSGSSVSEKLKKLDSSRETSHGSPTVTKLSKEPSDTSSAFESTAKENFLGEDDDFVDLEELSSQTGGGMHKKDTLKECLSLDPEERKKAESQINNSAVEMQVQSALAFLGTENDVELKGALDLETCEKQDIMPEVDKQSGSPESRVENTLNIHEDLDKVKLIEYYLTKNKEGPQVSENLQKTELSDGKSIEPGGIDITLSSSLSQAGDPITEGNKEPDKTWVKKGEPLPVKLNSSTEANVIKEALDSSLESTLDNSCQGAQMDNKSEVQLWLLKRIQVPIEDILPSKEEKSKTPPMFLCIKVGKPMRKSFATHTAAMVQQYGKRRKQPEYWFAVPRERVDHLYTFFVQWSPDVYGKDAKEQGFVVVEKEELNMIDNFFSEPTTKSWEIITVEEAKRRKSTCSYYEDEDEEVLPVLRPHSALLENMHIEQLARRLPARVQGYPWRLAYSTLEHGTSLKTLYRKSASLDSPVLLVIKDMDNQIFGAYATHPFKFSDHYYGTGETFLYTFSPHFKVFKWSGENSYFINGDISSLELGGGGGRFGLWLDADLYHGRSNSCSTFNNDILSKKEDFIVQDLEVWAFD
Chain of UniProt Q9NWU1 (Q9NWU1 whole entry, looked up): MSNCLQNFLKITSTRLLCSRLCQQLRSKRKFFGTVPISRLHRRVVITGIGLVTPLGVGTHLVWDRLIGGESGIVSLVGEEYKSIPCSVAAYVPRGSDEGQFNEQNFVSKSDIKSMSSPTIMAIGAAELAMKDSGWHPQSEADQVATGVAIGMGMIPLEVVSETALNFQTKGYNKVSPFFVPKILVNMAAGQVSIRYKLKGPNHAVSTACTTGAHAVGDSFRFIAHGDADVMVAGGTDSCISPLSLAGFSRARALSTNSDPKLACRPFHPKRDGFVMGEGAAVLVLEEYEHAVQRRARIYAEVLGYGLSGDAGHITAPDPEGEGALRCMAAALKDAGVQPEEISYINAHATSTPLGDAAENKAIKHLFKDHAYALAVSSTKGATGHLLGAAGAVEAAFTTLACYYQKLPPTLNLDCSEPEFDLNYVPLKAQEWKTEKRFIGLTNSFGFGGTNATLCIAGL
Chain of UniProt Q96IV0 (Q96IV0 whole entry, looked up): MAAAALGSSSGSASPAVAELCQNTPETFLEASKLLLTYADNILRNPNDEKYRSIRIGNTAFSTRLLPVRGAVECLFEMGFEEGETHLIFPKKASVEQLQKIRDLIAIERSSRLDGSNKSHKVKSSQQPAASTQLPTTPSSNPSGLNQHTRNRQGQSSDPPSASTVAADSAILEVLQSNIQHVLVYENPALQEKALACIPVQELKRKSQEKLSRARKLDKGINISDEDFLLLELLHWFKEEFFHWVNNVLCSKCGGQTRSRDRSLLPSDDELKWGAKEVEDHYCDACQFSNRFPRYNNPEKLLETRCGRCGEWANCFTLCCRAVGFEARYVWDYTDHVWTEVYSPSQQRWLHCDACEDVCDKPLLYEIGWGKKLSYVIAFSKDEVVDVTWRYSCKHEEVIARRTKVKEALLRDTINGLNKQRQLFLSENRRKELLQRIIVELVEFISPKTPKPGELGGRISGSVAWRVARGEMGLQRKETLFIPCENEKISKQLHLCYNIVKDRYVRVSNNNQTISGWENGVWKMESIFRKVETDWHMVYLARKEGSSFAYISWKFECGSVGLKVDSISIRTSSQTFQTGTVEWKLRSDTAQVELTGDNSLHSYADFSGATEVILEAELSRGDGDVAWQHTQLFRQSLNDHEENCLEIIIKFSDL
Chain of UniProt P49914 (P49914 whole entry, looked up): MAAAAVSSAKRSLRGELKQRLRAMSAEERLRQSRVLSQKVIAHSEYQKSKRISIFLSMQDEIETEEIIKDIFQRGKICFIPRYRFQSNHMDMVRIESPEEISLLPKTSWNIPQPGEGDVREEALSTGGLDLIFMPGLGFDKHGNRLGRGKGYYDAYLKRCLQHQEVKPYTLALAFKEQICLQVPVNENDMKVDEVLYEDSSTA
Chain of UniProt P00846 (P00846 whole entry, looked up): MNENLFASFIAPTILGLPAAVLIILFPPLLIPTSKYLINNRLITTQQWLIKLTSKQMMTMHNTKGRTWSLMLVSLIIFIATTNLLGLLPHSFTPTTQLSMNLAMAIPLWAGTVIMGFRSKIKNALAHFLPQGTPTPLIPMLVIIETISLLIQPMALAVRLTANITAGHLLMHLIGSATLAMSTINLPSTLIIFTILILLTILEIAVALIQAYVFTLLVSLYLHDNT

Question: How did the log2 fold change turn out when NOB1 (UniProt Q9ULX3) was run?
Answer: 0 (inactive)

Question: MRPS25 (UniProt P82663) was tested. Which log2 fold change did it give?
Answer: -0.017 (inactive)

Question: NACC1 (UniProt Q96RE7) was tested. Which log2 fold change did it give?
Answer: -0.021 (inactive)

Question: Which log2 fold change does the source give for NEMP1 (UniProt O14524) here?
Answer: 0.053 (inactive)

Question: With MTHFD1 (UniProt P11586) as the target, how does the log2 fold change read?
Answer: -0.036 (inactive)

Question: With OXSM (UniProt Q9NWU1) as the target, how does the log2 fold change read?
Answer: -0.019 (inactive)

Question: With MT-ATP6 (UniProt P00846) as the target, how does the log2 fold change read?
Answer: 0.05 (inactive)

Question: Which log2 fold change does the source give for OTUD4 (UniProt Q01804) here?
Answer: 0.001 (inactive)

Question: MRPL50 (UniProt Q8N5N7) was tested. Which log2 fold change did it give?
Answer: 0.061 (inactive)

Question: How did the log2 fold change turn out when NFATC2 (UniProt Q13469) was run?
Answer: 0.071 (inactive)

Question: For NUP205 (UniProt Q92621), which log2 fold change is on record?
Answer: -0.038 (inactive)

Question: MRPS24 (UniProt Q96EL2) was tested. Which log2 fold change did it give?
Answer: -0.108 (inactive)

Question: For MINK1 (UniProt Q8N4C8), which log2 fold change is on record?
Answer: 0.012 (inactive)

Question: NUP85 (UniProt Q9BW27) was tested. Which log2 fold change did it give?
Answer: 0.003 (inactive)

Question: Which log2 fold change does the source give for NOP56 (UniProt O00567) here?
Answer: 0.007 (inactive)

Question: With P4HA2 (UniProt O15460) as the target, how does the log2 fold change read?
Answer: 0.001 (inactive)

Question: With NCAPH (UniProt Q15003) as the target, how does the log2 fold change read?
Answer: -0.039 (inactive)

Question: MRPS15 (UniProt P82914) was tested. Which log2 fold change did it give?
Answer: -0.01 (inactive)

Question: For NA, A0A096LPI6, which log2 fold change is on record?
Answer: 0.019 (inactive)

Question: NQO1 (UniProt P15559) was tested. Which log2 fold change did it give?
Answer: -0.022 (inactive)

Question: With NIBAN1 (UniProt Q9BZQ8) as the target, how does the log2 fold change read?
Answer: -0.017 (inactive)

Question: How did the log2 fold change turn out when MPHOSPH10 (UniProt O00566) was run?
Answer: 0.045 (inactive)

Question: NCAPD2 (UniProt Q15021) was tested. Which log2 fold change did it give?
Answer: -0.025 (inactive)

Question: Which log2 fold change does the source give for NFATC2IP (UniProt Q8NCF5) here?
Answer: -0.017 (inactive)

Question: How did the log2 fold change turn out when NARS2 (UniProt Q96I59) was run?
Answer: -0.008 (inactive)

Question: Which log2 fold change does the source give for NMT2 (UniProt O60551) here?
Answer: 0.023 (inactive)

Question: Which log2 fold change does the source give for MTHFS (UniProt P49914) here?
Answer: 0.014 (inactive)

Question: How did the log2 fold change turn out when NUCKS1 (UniProt Q9H1E3) was run?
Answer: -0.006 (inactive)

Question: With MYH11 isoform 2 (UniProt P35749) as the target, how does the log2 fold change read?
Answer: -0.022 (inactive)

Question: With NUP160 (UniProt Q12769) as the target, how does the log2 fold change read?
Answer: 0.003 (inactive)

Question: Which log2 fold change does the source give for NDUFA12 (UniProt Q9UI09) here?
Answer: -0.018 (inactive)

Question: With NUDT21 (UniProt O43809) as the target, how does the log2 fold change read?
Answer: -0.034 (inactive)

Question: NCOA7 (UniProt Q8NI08) was tested. Which log2 fold change did it give?
Answer: 0.039 (inactive)

Question: MON2 isoform 5 (UniProt Q7Z3U7) was tested. Which log2 fold change did it give?
Answer: -0.025 (inactive)

Question: For NMRAL1 (UniProt Q9HBL8), which log2 fold change is on record?
Answer: -0.154 (inactive)

Question: NMNAT1 (UniProt Q9HAN9) was tested. Which log2 fold change did it give?
Answer: 0.091 (inactive)

Question: Which log2 fold change does the source give for MND1 (UniProt Q9BWT6) here?
Answer: 0.023 (inactive)

Question: With NUDT16 (UniProt Q96DE0) as the target, how does the log2 fold change read?
Answer: -0.05 (inactive)

Question: NGLY1 (UniProt Q96IV0) was tested. Which log2 fold change did it give?
Answer: -0.064 (inactive)
